# High-throughput results as filed in PubChem BioAssay.
# D3 antag: D3 dopamine receptor (human) antagonism. P35462. D3R cells, DiscoveRx beta-arrestin luminescence, antagonist mode; active compounds read low. max response, negative = inhibition, %. 2.5% of 360,000 active. AID 652054; in the data active = max response below about -50%; inconclusive = no clear call, values can overlap the other calls; note: % is set by controls: 0 for no effect and ±100 for the full control effect
# Target sequence (P35462 whole entry, looked up): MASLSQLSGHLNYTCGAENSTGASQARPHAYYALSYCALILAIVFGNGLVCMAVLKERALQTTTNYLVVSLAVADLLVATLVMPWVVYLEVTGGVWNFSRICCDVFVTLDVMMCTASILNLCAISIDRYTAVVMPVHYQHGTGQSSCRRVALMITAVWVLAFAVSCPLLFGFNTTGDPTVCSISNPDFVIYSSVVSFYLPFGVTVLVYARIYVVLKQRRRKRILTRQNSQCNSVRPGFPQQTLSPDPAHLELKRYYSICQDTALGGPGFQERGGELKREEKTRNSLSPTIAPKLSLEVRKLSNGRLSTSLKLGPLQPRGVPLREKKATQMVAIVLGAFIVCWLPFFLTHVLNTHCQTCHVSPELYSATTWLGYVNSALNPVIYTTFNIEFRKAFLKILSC
#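 Cells expressing the human receptor were seeded at 1500 cells/well, incubated overnight at 37 degrees C in 5% CO2, then exposed to library compounds with dopamine controls for 90 minutes at 37 degrees C before luminescent detection.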
# IL1B secr inh: inflammasome signaling inhibition, IL-1 beta readout | THP-1 LPS/ATP IL-1B secretion, AlphaLISA, 16 h; active compounds read low | activity change, % at 57.5 µM | 4.7% of 360,000 active; in the data active = activity change below about -50%; inconclusive = mostly about -30% to -49%; note: % is set by controls: 0 for no effect and ±100 for the full control effect
#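 THP-1 cells pretreated 1 hr with compounds (up to 57.5 uM final), then stimulated with LPS (250 ng/mL final) plus ATP (1.25 mM final); secreted IL-1B measured by AlphaLISA after 16 hr, decreased signal indicating inhibition.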
# ATXN2 expr inh: reduces ATXN2 reporter expression in HEK-293 cells | HEK-293 ATXN2-luciferase reporter, luminescence, 24 h | Potency, µM (doses to about 57 µM), for inactives: top-dose activity change, negative = inhibition, actives largely listed as inhibitors | 0.72% of 360,000 active | AID 1745845; note: potency is the fitted concentration of half-maximal effect; % is set by controls: 0 for no effect and ±100 for the full control effect; nearly all actives have a fitted effect of over 55% in size
#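 qHTS (up to 57 uM final) was run with 24 h compound exposure of reporter cells at 37 °C. Each well was multiplexed: SteadyGlo luminescence measured ATXN2-luciferase expression after a fluorogenic Gly-Phe-AFC viability readout (25 uM final).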
# ATXN viability: cell viability loss in ATXN counter-screen; 0.49% of 400,000 active; AID 651635; S2 cells (HEK-293 line with an ATXN2-luciferase reporter) viability, CellTiter-Fluor protease fluorescence, 24 h; Potency, µM (top dose mostly 56.7 µM), hits mostly cytotoxic; note: potency is the fitted concentration of half-maximal effect; nearly all actives have a fitted effect of over 40% in size
# a7 integrin act: activators of alpha7 integrin expression for muscular dystrophy. alpha7betagal myoblasts, beta-gal FDG fluorescence, 48 h. Potency, µM (series often up to 38.3 µM), without a hit: at the highest dose activation, most hits filed as activators. 0.064% of 350,000 active. AID 624291;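 note: potency is the fitted concentration of half-maximal effect; 100% = response of the positive control SU9516; nearly all actives have a fitted effect of over 60% in size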
#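 Alpha7betagal+/- myoblasts (passage 13) were plated 16-24 hr, then exposed to compounds (1:260 dilution of DMSO stock) for 48 hours at 37C. After MPER lysis, β-galactosidase reporter activity was read as FDG fluorescence (ex 480/em 540) after 30 minutes.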
# D3 ag: agonists of human D3 dopamine receptor. max activation, %. D3R DiscoveRx beta-arrestin cells, luminescence, 90 min. P35462. 0.58% of 410,000 active; in the data active = max activation above about 30%; note: 0% is about no effect
#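 Agonist-mode cell screen: cells plated at 1500/well and incubated overnight at 37 °C, then exposed to library compounds for 90 min at 37 °C. Detection reagent was added for 30–60 min at room temperature, and luminescence was read.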
# Starred values were filed as active, the others as inactive; i = inactive; u = inconclusive; x = not tested or not shown; [ ] = dose if it differs, or a comment. Most compounds without a hit are left out; they make up all but 7% or so of the library. Unless noted, calls come from the whole dose curve; as a rule, active = well fitted curve in the direction sought with a large enough effect; inconclusive = small, poorly fitted or top-dose-only effect, or another doubt; inactive = no such curve, though single readings can be large; an effect the other way counts as inactive or inconclusive.
SMILES,D3 antag,IL1B secr inh,ATXN2 expr inh,ATXN viability,a7 integrin act,D3 ag
O=C1C2C(C(=O)N1/N=C/c1cc([N+](=O)[O-])c(O)cc1O)C1C=CC2C12CC2 (stereo not drawn),u,20,-24%[11.3 µM],i,-23%,-3
N=C(N)SCc1cn(-c2ccccc2)nc1-c1ccc(Br)cc1,13,-77*,u,u,-69%,4
Cc1cccnc1C(NC(=O)C1CCN(Cc2ccc(Oc3ccccc3)cc2)CC1)c1ccccc1 (stereo not drawn),-81*,u,u,u,x,-22
COc1cccc(NC2C=CS(=O)(=O)C2)c1 (stereo not drawn),5,-17,-2%,i,-11%,3
CC(=O)c1ccc(OCC(O)CN2CCN(S(=O)(=O)c3c(C)c(C)cc(C)c3C)CC2)cc1 (stereo not drawn),8,-62*,0%,i,-12%,6
C=CCn1c(SCC(=O)NCCCC)nc2scc(-c3ccco3)c2c1=O,0,-68*,-8%,i,-2%,-1
COc1ccc(OC)c2nc3c(C(=O)NCCN(C)C)cccc3nc12,-25,-100*,u,u,-48%,-9
O=C(Nc1ccc(Br)cc1Br)Nc1cccc2[nH]c([C@@H]3O[C@H](CO)[C@@H](O)[C@H](O)[C@H]3O)nc12,1,-5,12%,i,x,4
Nc1nc(N2CCCCC2)c(C=O)c(N2CCCCC2)n1,-1,2,-9%,i,-24%,-8
COc1ccc(NC(=O)CSc2nc(-c3ccncc3)nn2CC(=O)N2CCCC2)cc1,32,6,2%,u,-2%,22
CCc1ccc(C2c3[nH]c4ccccc4c3CCN2C(=O)CNC(N)=O)cc1 (stereo not drawn),-19,-57*,-10%,i,12%,-1
CCN(CC)C(=O)c1[nH]cnc1C(=O)NCC(=O)OCc1ccccc1,45,15,0%,i,31%,39*
COc1cc2c(C#N)c(N3CCOCC3)nc(N)c2c(N)n1,-2,-54*,3%,i,5%,-1
CCCCc1ccc(NC(=S)NCc2cccc(OC)c2)cc1,14,-79*,-17%,i,18%,-2
COc1ccc(NC(=O)C(C)(C)Oc2ccc(Cl)cc2)cn1,-15,-2,5%,u,6%,5
CCCc1nc2c(s1)CCc1onc(-c3ccc(Cl)cc3)c1-2,6,7,12%,i,2%,25
Cc1c(Cl)cccc1NC(=S)NNc1ncc(C(F)(F)F)cc1Cl,-75*,-69*,u,u,-1%,-75
CC(C)(C)c1ccc(S(=O)(=O)/N=C2\C=C(NS(=O)(=O)c3ccccc3)C(=O)c3ccccc32)cc1,u,19,-17%,u,-35%,-18
O=C(C(=Cc1ccc(F)cc1)c1ccccc1)c1ccc(O)cc1,19,u,-20%,u,11%,3
Cc1ccc(S(=O)(=O)c2nc(-c3cccs3)oc2N2CCC(C(N)=O)CC2)cc1,-12,17,-1%,i,23%,-12
O=c1cc(-c2ccccc2)n(S(=O)(=O)c2ccc3ccccc3c2)o1,-77*,6,-3%,i,20%,-5
Cc1nn(C)cc1S(=O)(=O)N1CCN(c2ccccc2F)CC1,3,i,15%,i,22%,5
CC1(C)Cc2c(c(N3CCOCC3)nc3snc(N)c23)CO1,-19,-108*,-16%,u,-70%,-7
Cc1ccc(Sc2nnc(Cc3ccccc3)c3ccccc23)cc1,-51*,-89*,u,i,-56%,-61
CCOP(=O)(OCC)c1nc(-c2cccc3ccccc23)oc1NCc1ccccc1,5,-61*,-11%,i,-16%,4
SMILES,D3 antag,IL1B secr inh,ATXN2 expr inh,ATXN viability,a7 integrin act,D3 ag
O=C(NCc1cccnc1)c1sc2ccccc2c1Cl,-23,-2,16%,i,14%,-5
Cc1ccc(C)c(N2CCN(C(=O)c3ccc(CS(=O)Cc4cccc(Cl)c4)o3)CC2)c1 (stereo not drawn),18,-75*,-19%,i,-32%,1
CCCOc1ccc(Br)cc1/C=N/NC(=O)c1cc(OC)c(OC)c(OC)c1,28,i,5%,i,5%,6
COc1ccc(CNCCCSc2ncccn2)cc1OC,-65*,-8,x,i,u,-9
Cc1ccc(-c2nn(-c3ccccc3)cc2C2SCC(=O)N2Cc2ccccc2)o1 (stereo not drawn),-17,-69*,-24%,i,-1%,-8
COc1ccc(-n2c(SCC(=O)Nc3cccc(S(N)(=O)=O)c3)nc3ccccc3c2=O)cc1OC,6,-81*,-2%,u,6%,11
Cc1ccc(C(=O)Nc2ccc(Nc3ccccc3)cc2)cc1C,-6,-69*,0%,u,9%,11
Cc1ccc2cc3cc(C(=O)N4CC(C)CC(C)C4)oc3nc2c1 (stereo not drawn),-10,-53*,22%,i,37%,-9
COC(=O)/C=C/c1ccc2c(c1)S(=O)(=O)N(Cc1ccc(OC)cc1)[C@H]2CC(=O)OC,u,-10,-3%,i,1%,-13
Cc1nc(SCc2ccc(C(=O)O)cc2)nc2c1CCCC2,-26,30,u,i,u,-1
Cc1ccc(C2CC(c3cccs3)=NN2C(=O)CSC2=NCCS2)cc1 (stereo not drawn),-22,x,-7%,u,-26%,-6
CC(=O)c1cc(CN2CCN(C3CCCCC3)C(CCO)C2)cs1 (stereo not drawn),-12,-3,-21%[11.3 µM],i,-6%,-5
CN(Cc1ccccc1)Cc1ccccc1,x,x,x,x,x,-18
COc1ccc(OC)c(S(=O)(=O)N2CCN(c3ccccn3)CC2)c1,-104*,-28,7%,i,17%,-3
COCCCC1CCN(C(=O)C2CCC(=O)N(Cc3ccccc3F)C2)CC1 (stereo not drawn),u,0,17%,i,-13%,1
COc1cc(NC(=O)C/C(C)=N/NC(=O)c2cccc(O)c2)c(OC)cc1Cl,-51*,-4,-4%,i,15%,-17
O=C(NCCn1cccn1)c1ccc(OC2CCN(CCc3ccccc3)CC2)cc1,0,-81*,6%,i,-17%,-13
CCC(=O)NC1OC(CO)C(O)C(O)C1O (stereo not drawn),-8,-11,x,i,10%,-2
CCOC(=O)C(Cc1ccccc1)NC(=O)CNC(=O)CNC(=O)OCc1ccccc1 (stereo not drawn),u,-88*,-26%,i,6%,-4
CCOC(=O)N1CCC(N(CCOC)C(=O)Nc2ccc(CC)cc2)CC1,-12,u,-4%,i,-20%,6
CCOC(=O)Cc1ccc(Nc2nc(NCc3cccs3)nc3ccsc23)cc1,111,-84*,-3%,i,x,19
O=C(Nc1nc2ccccc2n1CCN1CCOCC1)c1ccc(Cn2cc([N+](=O)[O-])cn2)o1,-1,-8,-9%,i,-27%,0
COc1ccc(C(CNC(=O)CNC(=O)c2cc(OC)c(OC)c(OC)c2)N2CCOCC2)cc1 (stereo not drawn),2,7,4%,i,-4%,0
